# According to PubChem BioAssay (EPA / NIEHS):
# The source made the active and inactive calls. Rule for the calls: active = hit-call score of the fitted dose curve at least 0.9, where 1 is the maximum; inactive = score below 0.9.
# How the values were obtained:
# Settings in all cases: mRNA level, 48 h; actives raise or lower the signal
# [1] = read-out: Phosphatase and tensin (PTEN), PTEN (gene 5728); assay: LTEA_HepaRG_PTEN: Life Technologies and Expression Analysis (LTEA) Assay for Phosphatase and tensin (PTEN) using HepaRG (AID 2283523)
# Outline: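 HepaRG cells, 48 h after plating, exposed in duplicate for 48 h in serum-free induction medium to 8 half-log concentrations up to 100 uM (0.5% DMSO). PTEN mRNA by qRT-PCR, normalized to ACTB, GAPDH, POLR2A; bidirectional fit versus DMSO.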
# [2] = read-out: solute carrier (SLC22A1), SLC22A1 (gene 6580); assay: LTEA_HepaRG_SLC22A1: Life Technologies and Expression Analysis (LTEA) Assay for solute carrier (SLC22A1) using HepaRG (AID 2283524)
# Outline: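 Differentiated human HepaRG cells in serum-free induction medium, exposed 48 h in duplicate to 8-point half-log series from 100 µM top in 0.5% DMSO. SLC22A1 mRNA by TaqMan qRT-PCR normalized to ACTB, GAPDH, POLR2A; bidirectional fit versus DMSO.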
# [3] = read-out: Pyruvate Dehydrogenase Kinase 4 (PDK4), PDK4 (gene 5166); assay: LTEA_HepaRG_PDK4: Life Technologies and Expression Analysis (LTEA) Assay for Pyruvate Dehydrogenase Kinase 4 (PDK4) using HepaRG (AID 2283525)
# Outline: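 HepaRG cells plated 48 h, then switched to serum-free induction medium and exposed in duplicate for 48 h to 8 half-log concentrations from 100 uM in 0.5% DMSO. PDK4 mRNA measured by qRT-PCR, normalized to ACTB, GAPDH and POLR2A; bidirectional fit versus DMSO.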
# [4] = read-out: Nuclear factor erythroid 2-related factor 2 (Homo sapiens) (UniProt Q16236); assay: LTEA_HepaRG_NFE2L2: Life Technologies and Expression Analysis (LTEA) Assay for Nuclear factor erythroid 2-related factor 2 (NFE2L2) Transcription Factor using HepaRG (AID 2283527);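 for outcome: TaqMan qRT-PCR transcript level normalised to ACTB GAPDH and POLR2A housekeeping genes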
# Outline: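 Differentiated human HepaRG cells, serum-free induction medium, exposed 48 h in duplicate to eight half-log concentrations up to 100 uM in 0.5% DMSO. NFE2L2 mRNA by Fluidigm TaqMan qRT-PCR, normalised to ACTB, GAPDH, POLR2A; bidirectional change versus DMSO.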
# [5] = read-out: succinate dehydrogenase complex iron sulfur subunit B (SDHB), SDHB (gene 6390); assay: LTEA_HepaRG_SDHB: Life Technologies and Expression Analysis (LTEA) Assay for succinate dehydrogenase complex iron sulfur subunit B (SDHB) using HepaRG (AID 2283528)
# Outline: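 Readout is SDHB transcript level by qRT-PCR, normalised to three housekeeping genes and fitted bidirectionally against 0.5% DMSO vehicle. Human HepaRG cells were treated for 48 h at up to 100 uM.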
# [6] = read-out: Signal transducer and activator of transcription 3 (Homo sapiens) (UniProt P40763); assay: LTEA_HepaRG_STAT3: Life Technologies and Expression Analysis (LTEA) Assay for Signal transducer and activator of transcription (STAT3) using HepaRG (AID 2283529)
# Outline: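 Differentiated HepaRG cells, serum-free induction medium, dosed 48 h in duplicate, 8 half-log concentrations from 100 uM in 0.5% DMSO. STAT3 mRNA by qRT-PCR, normalised to ACTB, GAPDH, POLR2A; bidirectional fit versus DMSO.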
# [7] = read-out: solute carrier (SLCO1B1), SLCO1B1 (gene 10599); assay: LTEA_HepaRG_SLCO1B1: Life Technologies and Expression Analysis (LTEA) Assay for solute carrier (SLCO1B1) using HepaRG (AID 2283530)
# Outline: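 SLCO1B1 transcript levels were quantified by TaqMan qRT-PCR using three housekeeping genes for normalization. This followed 48 h chemical exposure (100 uM top, half-log, 8 points, 0.5% DMSO) of HepaRG liver cells, with gain or loss fitted relative to DMSO.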
# [8] = read-out: sulfotransferase 2A1 (SULT2A1), SULT2A1 (gene 6822); assay: LTEA_HepaRG_SULT2A1: Life Technologies and Expression Analysis (LTEA) Assay for sulfotransferase 2A1 (SULT2A1) using HepaRG (AID 2283531)
# Outline: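 Expression change of SULT2A1, by qRT-PCR with three housekeeping-gene normalization, was scored bidirectionally versus DMSO. Cells: differentiated HepaRG, dosed in duplicate for 48 h across 8 points, highest 100 µM, half-log dilution, 0.5% DMSO.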
# [9] = read-out: Transforming Growth Factor (TGFA), TGFA (gene 7039); assay: LTEA_HepaRG_TGFA: Life Technologies and Expression Analysis (LTEA) Assay for Transforming Growth Factor (TGFA) using HepaRG (AID 2283532)
# Outline: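 Differentiated HepaRG cells exposed 48 hours in serum-free induction medium, 0.5% DMSO vehicle, 8-point half-log series from 100 uM, in duplicate. TGFA mRNA by TaqMan qRT-PCR, normalised to ACTB, GAPDH, POLR2A; bidirectional fit versus DMSO.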
# [10] = read-out: NAD(P)H dehydrogenase [quinone] 1 (NQO1), NQO1 (gene 1728); assay: LTEA_HepaRG_NQO1: Life Technologies and Expression Analysis (LTEA) Assay for NAD(P)H dehydrogenase [quinone] 1 (NQO1) using HepaRG (AID 2283526)
# Outline: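 Human HepaRG hepatic cells received chemicals for 48 h in serum-free induction medium with 0.5% DMSO, up to 100 uM. Expression was assessed by TaqMan qRT-PCR against housekeeping controls and fitted bidirectionally against DMSO.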
# Nuclear factor erythroid 2-related factor 2 (Homo sapiens), sequence (Q16236 whole entry, looked up): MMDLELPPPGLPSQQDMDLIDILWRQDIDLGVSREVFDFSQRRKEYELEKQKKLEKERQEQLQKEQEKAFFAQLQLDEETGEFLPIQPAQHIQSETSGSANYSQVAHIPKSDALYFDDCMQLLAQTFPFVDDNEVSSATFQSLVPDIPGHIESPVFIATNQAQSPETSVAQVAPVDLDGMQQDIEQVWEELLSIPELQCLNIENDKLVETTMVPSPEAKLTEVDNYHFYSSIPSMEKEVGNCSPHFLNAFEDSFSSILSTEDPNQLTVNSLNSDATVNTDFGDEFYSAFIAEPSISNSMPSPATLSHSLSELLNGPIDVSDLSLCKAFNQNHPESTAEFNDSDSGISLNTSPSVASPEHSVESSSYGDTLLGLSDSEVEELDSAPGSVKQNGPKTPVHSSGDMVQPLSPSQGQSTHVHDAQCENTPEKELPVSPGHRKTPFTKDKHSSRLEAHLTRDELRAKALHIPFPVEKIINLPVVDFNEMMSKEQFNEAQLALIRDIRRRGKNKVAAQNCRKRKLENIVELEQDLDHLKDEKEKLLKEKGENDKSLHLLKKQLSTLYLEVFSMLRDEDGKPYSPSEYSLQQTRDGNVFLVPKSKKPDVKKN
# Signal transducer and activator of transcription 3 (Homo sapiens), sequence (P40763 whole entry, looked up): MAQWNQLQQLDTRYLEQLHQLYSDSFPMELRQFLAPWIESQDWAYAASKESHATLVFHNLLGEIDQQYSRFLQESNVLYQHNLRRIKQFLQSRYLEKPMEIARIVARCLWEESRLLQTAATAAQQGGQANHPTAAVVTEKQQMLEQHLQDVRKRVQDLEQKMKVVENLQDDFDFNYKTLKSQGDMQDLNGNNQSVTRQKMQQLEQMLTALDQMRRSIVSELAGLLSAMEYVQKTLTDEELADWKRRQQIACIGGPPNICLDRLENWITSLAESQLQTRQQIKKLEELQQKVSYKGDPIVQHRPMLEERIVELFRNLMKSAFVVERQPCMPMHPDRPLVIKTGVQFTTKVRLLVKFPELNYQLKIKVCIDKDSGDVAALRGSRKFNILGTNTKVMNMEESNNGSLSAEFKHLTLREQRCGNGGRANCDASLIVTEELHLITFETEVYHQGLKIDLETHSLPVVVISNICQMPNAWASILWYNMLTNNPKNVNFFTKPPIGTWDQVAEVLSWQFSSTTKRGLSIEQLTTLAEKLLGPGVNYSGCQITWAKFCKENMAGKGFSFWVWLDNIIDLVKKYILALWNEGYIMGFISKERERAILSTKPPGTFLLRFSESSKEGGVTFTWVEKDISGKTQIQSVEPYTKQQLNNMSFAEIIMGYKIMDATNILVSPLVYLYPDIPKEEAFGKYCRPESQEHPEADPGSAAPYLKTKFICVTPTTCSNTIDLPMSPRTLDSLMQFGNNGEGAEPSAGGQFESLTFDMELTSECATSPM
compound,measurement,setting,value
CCCCCCCCCC[N+](C)(C)[O-],outcome,[1],inactive
same,outcome,[2],inactive
same,outcome,[3],inactive
same,outcome,[4],inactive
same,outcome,[5],inactive
same,outcome,[6],inactive
same,outcome,[7],inactive
same,outcome,[8],inactive
same,outcome,[9],inactive
CC(=O)OC1CC(C)OC(C)O1 (stereo unspecified),outcome,[1],inactive
same,outcome,[2],inactive
same,outcome,[3],inactive
same,outcome,[4],inactive
same,outcome,[5],inactive
same,outcome,[6],inactive
same,outcome,[7],inactive
same,outcome,[8],inactive
same,outcome,[9],inactive
CC(=O)CC(c1ccccc1)c1c(O)c2ccccc2oc1=O (stereo unspecified),outcome,[1],inactive
same,outcome,[2],inactive
same,outcome,[3],inactive
same,outcome,[4],inactive
same,outcome,[5],inactive
same,outcome,[6],inactive
same,outcome,[7],inactive
same,outcome,[8],inactive
same,outcome,[9],inactive
Cc1cc(Cc2ccc(N)c(C)c2)ccc1N,outcome,[1],inactive
same,outcome,[2],inactive
same,outcome,[3],inactive
same,outcome,[10],inactive
same,outcome,[4],inactive
same,outcome,[5],inactive
same,outcome,[7],inactive
same,outcome,[9],inactive
Cn1cnc2c1c(=O)[nH]c(=O)n2C,outcome,[1],inactive
same,outcome,[2],inactive
same,outcome,[3],inactive
same,outcome,[10],inactive
same,outcome,[4],inactive
same,outcome,[5],inactive
same,outcome,[7],inactive
same,outcome,[9],inactive
CS(=O)(=O)c1ccc([C@@H](C[C@H]2CCC(=O)C2)C(=O)Nc2cnccn2)cc1Cl,AC50,[1],10.1 µM (active)
same,AC50,[2],2.77 µM (active)
same,AC50,[3],0.913 µM (active)
same,AC50,[10],17.9 µM (active)
same,AC50,[4],0.738 µM (active)
same,outcome,[5],inactive
same,AC50,[7],1.01 µM (active)
same,AC50,[9],0.938 µM (active)
CC(C)OC(=O)C(C)(C)Oc1ccc(C(=O)c2ccc(Cl)cc2)cc1,outcome,[1],inactive
same,outcome,[2],inactive
same,AC50,[3],16.7 µM (active)
same,outcome,[4],inactive
same,outcome,[5],inactive
same,outcome,[6],inactive
same,outcome,[7],inactive
same,outcome,[8],inactive
same,outcome,[9],inactive
CSc1ccc(Oc2ccc(S(N)(=O)=O)cc2CN(C)C)cc1C,outcome,[1],inactive
same,outcome,[2],inactive
same,outcome,[3],inactive
same,outcome,[4],inactive
same,outcome,[5],inactive
same,outcome,[6],inactive
same,outcome,[7],inactive
same,outcome,[8],inactive
same,outcome,[9],inactive
CCCC(=O)O,outcome,[1],inactive
same,outcome,[2],inactive
same,outcome,[3],inactive
same,outcome,[4],inactive
same,outcome,[5],inactive
same,outcome,[6],inactive
same,outcome,[7],inactive
same,outcome,[8],inactive
same,outcome,[9],inactive
COC(=O)[C@H]1[C@H]2C[C@@H]3c4[nH]c5cc(OC)ccc5c4CCN3C[C@H]2C[C@@H](OC(=O)c2cc(OC)c(OC)c(OC)c2)[C@@H]1OC,outcome,[1],inactive
same,AC50,[2],52.8 µM (active)
same,outcome,[3],inactive
same,outcome,[10],inactive
same,AC50,[4],42.2 µM (active)
same,outcome,[5],inactive
same,AC50,[7],59 µM (active)
same,outcome,[9],inactive
COC(=O)CCC(=O)OC,outcome,[1],inactive
same,outcome,[2],inactive
same,outcome,[3],inactive
same,outcome,[4],inactive
same,outcome,[5],inactive
same,outcome,[6],inactive
same,outcome,[7],inactive
same,outcome,[8],inactive
same,outcome,[9],inactive
O=C1OC(c2ccc(O)cc2)(c2ccc(O)cc2)c2ccccc21,outcome,[1],inactive
same,AC50,[2],78 µM (active)
same,AC50,[3],50 µM (active)
same,outcome,[10],inactive
same,outcome,[4],inactive
same,outcome,[5],inactive
same,AC50,[7],73.2 µM (active)
same,outcome,[9],inactive
CO[C@@H]1COCC[C@@H]1N[C@@H]1CC[C@@](C(=O)N2CCc3ncc(C(F)(F)F)cc3C2)(C(C)C)C1,outcome,[1],inactive
same,outcome,[2],inactive
same,outcome,[3],inactive
same,outcome,[4],inactive
same,outcome,[5],inactive
same,outcome,[6],inactive
same,outcome,[7],inactive
same,outcome,[8],inactive
same,outcome,[9],inactive
C/C=C/c1ccc(OC)cc1,outcome,[1],inactive
same,outcome,[2],inactive
same,outcome,[3],inactive
same,outcome,[4],inactive
same,outcome,[5],inactive
same,outcome,[6],inactive
same,outcome,[7],inactive
same,outcome,[8],inactive
same,outcome,[9],inactive
CC(C)c1cccc(C(C)C)c1NC(=O)NS(=O)(=O)c1cc(C(C)(C)O)co1,outcome,[1],inactive
same,outcome,[2],inactive
same,outcome,[3],inactive
same,outcome,[4],inactive
same,outcome,[5],inactive
same,outcome,[6],inactive
same,outcome,[7],inactive
same,outcome,[8],inactive
same,outcome,[9],inactive
CC1=C(C)S(=O)(=O)CCS1(=O)=O,outcome,[1],inactive
same,AC50,[2],82.1 µM (active)
same,AC50,[3],62 µM (active)
same,outcome,[10],inactive
same,AC50,[4],65.7 µM (active)
same,outcome,[5],inactive
same,AC50,[7],88.2 µM (active)
same,AC50,[9],50 µM (active)
CC(C)(O)c1ccc(CNC(=O)c2cccnc2Oc2ccc(F)cc2)cc1,outcome,[1],inactive
same,outcome,[2],inactive
same,outcome,[3],inactive
same,outcome,[4],inactive
same,outcome,[5],inactive
same,outcome,[6],inactive
same,outcome,[7],inactive
same,outcome,[8],inactive
same,outcome,[9],inactive
O=C1c2c(O)cccc2Cc2cccc(O)c21,outcome,[1],inactive
same,outcome,[3],inactive
same,outcome,[4],inactive
same,outcome,[5],inactive
same,outcome,[6],inactive
same,outcome,[7],inactive
same,outcome,[8],inactive
same,outcome,[9],inactive
Cc1occc(=O)c1O,outcome,[1],inactive
same,outcome,[2],inactive
same,outcome,[3],inactive
same,outcome,[4],inactive
same,outcome,[5],inactive
same,outcome,[6],inactive
same,outcome,[7],inactive
same,outcome,[9],inactive
CC(N)=O,outcome,[2],inactive
same,outcome,[3],inactive
same,outcome,[4],inactive
same,outcome,[5],inactive
same,outcome,[6],inactive
same,outcome,[7],inactive
same,outcome,[9],inactive
COc1ccc(C(=O)Nc2nc3ccccc3c(NCc3ccccc3)c2C#N)cc1,outcome,[1],inactive
same,outcome,[3],inactive
same,outcome,[10],inactive
same,AC50,[4],20.9 µM (active)
same,outcome,[5],inactive
same,AC50,[7],16.3 µM (active)
same,AC50,[8],21.2 µM (active)
same,outcome,[9],inactive
C/C=C/C=C/C(=O)O,outcome,[1],inactive
same,outcome,[2],inactive
same,outcome,[3],inactive
same,outcome,[4],inactive
same,outcome,[5],inactive
same,outcome,[7],inactive
same,outcome,[8],inactive
same,outcome,[9],inactive
